{
  "source": "PubChem BioAssay",
  "note": "Values joined by “and” are separate entries in the source; they are usually repeats but may differ in a detail not shown here. Equal values may be shown once. Active and inactive are the calls of the source. Cut-off read from the data, not from the text of the source: active = parasite load remaining mostly below about 12% (no sharp cut-off); inactive = mostly above about 10%.",
  "data": [
    {"assay": "75Q-TubH aggregate inhibition, S. cerevisiae, yeast (AID 1616)", "settings": "S. cerevisiae 75Q-TubH polyglutamine aggregation suppression; stronger effect = higher value", "values": [
      {"smiles": "CC(=O)OCC(=O)[C@@]1(O)[C@H](C)CC2C3CCC4=CC(=O)C=C[C@]4(C)[C@@]3(F)[C@@H](O)C[C@@]21C", "note": "(stereo partly specified)", "aggregation suppression score": 1.32},
      {"smiles": "Nc1ccn(C2O[C@H](CO)[C@@H](O)[C@H]2O)c(=O)n1", "note": "(stereo partly specified)", "aggregation suppression score": 1.06},
      {"smiles": "C=C(C)[C@H]1CC=C(C(=O)O)CC1", "aggregation suppression score": 0.107},
      {"smiles": "NC(COCc1ccccc1)C(=O)O", "note": "(stereo unspecified)", "aggregation suppression score": 1.4},
      {"smiles": "CC1(C)C2CC[C@]3(C)C(C(=O)C=C4[C@H]5C[C@@](C)(C(=O)O)CC[C@]5(C)CC[C@]43C)[C@@]2(C)CC[C@@H]1O", "note": "(stereo partly specified)", "aggregation suppression score": 0.949},
      {"smiles": "CC1(C)C2CC[C@]3(C)C(C(=O)C=C4[C@@H]5C[C@@](C)(C(=O)O)CC[C@]5(C)CC[C@]43C)[C@@]2(C)CC[C@@H]1O", "note": "(stereo partly specified)", "aggregation suppression score": 1.4},
      {"smiles": "COc1ccc([C@@H]2CC(=O)c3c(O)cc(O[C@@H]4O[C@H](CO[C@H]5O[C@@H](C)[C@H](O)[C@@H](O)[C@H]5O)[C@@H](O)[C@H](O)[C@H]4O)cc3O2)cc1O", "aggregation suppression score": 1.41},
      {"smiles": "CC(=O)[C@@]1(O)CCC2C3C=C(Cl)C4=CC(=O)[C@@H]5CC5[C@]4(C)C3CC[C@@]21C", "note": "(stereo partly specified)", "aggregation suppression score": 0.681},
      {"smiles": "CC(C)(C)NC[C@@H](O)COc1nsnc1N1CCOCC1", "aggregation suppression score": 1.29},
      {"smiles": "CC(C)CC(NC(=O)CCN)C(=O)O", "note": "(stereo unspecified)", "aggregation suppression score": 1.32},
      {"smiles": "CC[C@H](C)C(=O)O[C@H]1CCC=C2C=C[C@H](C)C(CCC3C[C@@H](O)CC(=O)O3)[C@H]21", "note": "(stereo partly specified)", "aggregation suppression score": 0.746},
      {"smiles": "NC[C@H]1O[C@H](O[C@H]2C(O[C@@H]3O[C@H](CO)[C@@H](O)[C@H]3O)[C@@H](O)[C@H](N)C[C@@H]2N)[C@H](N)[C@@H](O)[C@@H]1O", "note": "(stereo partly specified)", "aggregation suppression score": 0.969},
      {"smiles": "CC1=C2C(=CO[C@H](C)[C@H]2C)C(=O)C(C(=O)O)=C1O", "aggregation suppression score": 0.187},
      {"smiles": "CC(=O)Oc1ccc2c(c1)CCC1C2CC[C@@]2(C)C1CC[C@@H]2OC(C)=O", "note": "(stereo partly specified)", "aggregation suppression score": 0.34},
      {"smiles": "C1CCN2C[C@H]3C[C@H](CN4CCCC[C@@H]34)[C@H]2C1", "aggregation suppression score": 1.49},
      {"smiles": "CC1CCC2(OC1)OC1CC3C4CC[C@H]5C[C@@H](O)CC[C@]5(C)C4CC(=O)[C@]3(C)C1C2C", "note": "(stereo partly specified)", "aggregation suppression score": 1.27},
      {"smiles": "CCCC(=O)Nc1ncnc2c1ncn2C1O[C@@H]2COP(=O)(O)O[C@H]2[C@H]1OC(=O)CCC", "note": "(stereo partly specified)", "aggregation suppression score": 1.79},
      {"smiles": "CC(=O)O[C@@H]1CC2C(C)(C)C(=O)C=C[C@]2(C)C2CC[C@@]3(C)[C@H](c4ccoc4)OC(=O)[C@H]4O[C@]43[C@@]21C", "note": "(stereo partly specified)", "aggregation suppression score": 0.57},
      {"smiles": "CC(=O)N[C@@H]1[C@@H](C(O)[C@H](O)CO)O[C@](O)(C(=O)O)C[C@@H]1O", "note": "(stereo partly specified)", "aggregation suppression score": 0.464},
      {"smiles": "CC(C)Oc1ccc2c(=O)cc(-c3ccccc3)oc2c1", "aggregation suppression score": 0.599},
      {"smiles": "COc1ccc(-c2cc(=O)c3c(O)cc(O[C@@H]4O[C@H](CO[C@H]5O[C@H](C)[C@@H](O)[C@H](O)[C@@H]5O)[C@@H](O)[C@H](O)[C@H]4O)cc3o2)cc1O", "aggregation suppression score": 1.82},
      {"smiles": "C[N+]1(C)C2CC(OC(=O)[C@@H](CO)c3ccccc3)CC1C1OC12", "note": "(stereo partly specified)", "aggregation suppression score": 1.44},
      {"smiles": "COC1=CC(C)[C@@H]2C[C@H]3OC(=O)C[C@H]4C(C)=C(OC)C(=O)C([C@@]34C)[C@@]2(C)C1=O", "note": "(stereo partly specified)", "aggregation suppression score": 1.57},
      {"smiles": "NC(Cc1ccc(F)cc1)C(=O)O", "note": "(stereo unspecified)", "aggregation suppression score": 1.47},
      {"smiles": "COC(=O)C(N)CS", "note": "(stereo unspecified)", "aggregation suppression score": 1.19}
    ]},
    {"assay": "P. berghei load reduction in hepatocytes – cell-based, HepG2, luciferase luminescence, HepG2 viability, primary screen (AID 624349);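 note: 100% = mean of DMSO negative control wells on the same plate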", "settings": "P. berghei liver stage in HepG2, luciferase luminescence, concentration not given here; parasite load remaining: stronger effect = lower value; viability: measured here: HepG2 viability without parasites", "values": [
      {"smiles": "CC(=O)OCC(=O)[C@@]1(O)[C@H](C)CC2C3CCC4=CC(=O)C=C[C@]4(C)[C@@]3(F)[C@@H](O)C[C@@]21C", "note": "(stereo partly specified)", "viability": "73.1%", "parasite load remaining": "140% (inactive)"},
      {"smiles": "O=C(/C=C/c1ccc(O)c(O)c1)OC(Cc1ccc(O)c(O)c1)C(=O)O", "note": "(stereo unspecified)", "viability": "70.8%", "parasite load remaining": "107% (inactive)"},
      {"smiles": "C=C(C)[C@H]1CC=C(C(=O)O)CC1", "viability": "69.4%", "parasite load remaining": "101% (inactive)"},
      {"smiles": "C/C=C(/C)C(=O)O[C@@H]1[C@H](OC(C)=O)[C@@]2(CO)C(CC1(C)C)C1=CCC3[C@@]4(C)CC[C@H](O[C@@H]5O[C@H](C(=O)O)[C@@H](O[C@@H]6O[C@H](CO)[C@@H](O)[C@H](O)[C@H]6O)[C@H](O)[C@H]5O[C@@H]5O[C@H](CO)[C@@H](O)[C@H](O)[C@H]5O)[C@](C)(CO)C4CC[C@@]3(C)[C@]1(C)C[C@H]2O", "note": "(stereo partly specified)", "parasite load remaining": "66% (inactive)", "viability": "87.2%"},
      {"smiles": "C[C@@H]1O[C@@H](OC[C@H]2OC(Oc3c(-c4ccc(OCCO)c(OCCO)c4)oc4cc(OCCO)cc(O)c4c3=O)[C@H](O)[C@@H](O)[C@@H]2O)[C@H](O)[C@H](O)[C@H]1O", "note": "(stereo partly specified)", "parasite load remaining": "141% (inactive)", "viability": "89.1%"},
      {"smiles": "CC1(C)C2CC[C@]3(C)C(C(=O)C=C4[C@@H]5C[C@@](C)(C(=O)O)CC[C@]5(C)CC[C@]43C)[C@@]2(C)CC[C@@H]1O", "note": "(stereo partly specified)", "parasite load remaining": "94.2% (inactive)", "viability": "71%"},
      {"smiles": "NC(=O)Nc1sc(-c2ccc(F)cc2)cc1C(N)=O", "viability": "79.5%", "parasite load remaining": "72.5% (inactive)"},
      {"smiles": "CC(=O)[C@@]1(O)CCC2C3C=C(Cl)C4=CC(=O)[C@@H]5CC5[C@]4(C)C3CC[C@@]21C", "note": "(stereo partly specified)", "parasite load remaining": "143% (inactive)", "viability": "89.2%"},
      {"smiles": "CC(C)(C)NC[C@@H](O)COc1nsnc1N1CCOCC1", "viability": "72.4%", "parasite load remaining": "198% (inactive)"},
      {"smiles": "NC[C@H]1O[C@H](O[C@H]2C(O[C@@H]3O[C@H](CO)[C@@H](O)[C@H]3O)[C@@H](O)[C@H](N)C[C@@H]2N)[C@H](N)[C@@H](O)[C@@H]1O", "note": "(stereo partly specified)", "parasite load remaining": "166% (inactive)", "viability": "89%"},
      {"smiles": "CC(=O)Oc1ccc2c(c1)CCC1C2CC[C@@]2(C)C1CC[C@@H]2OC(C)=O", "note": "(stereo partly specified)", "viability": "70.5%", "parasite load remaining": "102% (inactive)"},
      {"smiles": "CC(CCC(=O)O)[C@H]1CCC2C3CC[C@@H]4C[C@H](O)CC[C@]4(C)C3CC[C@@]21C", "note": "(stereo partly specified)", "viability": "67.3%", "parasite load remaining": "32.1% (inactive)"},
      {"smiles": "C[C@@H]1CC[C@@]2(OC1)OC1CC3C4CC=C5C[C@@H](O)CC[C@]5(C)C4CC[C@]3(C)C1[C@@H]2C", "note": "(stereo partly specified)", "viability": "91.4%", "parasite load remaining": "131% (inactive)"},
      {"smiles": "CC1CCC2(OC1)OC1CC3C4CC[C@H]5C[C@@H](O)CC[C@]5(C)C4CC(=O)[C@]3(C)C1C2C", "note": "(stereo partly specified)", "parasite load remaining": "106% (inactive)", "viability": "69.7%"},
      {"smiles": "CC(=O)Oc1ccc2c(c1)CCC1C2CC[C@]2(C)C(=O)CCC12", "note": "(stereo partly specified)", "parasite load remaining": "88.9% (inactive)", "viability": "66.4%"},
      {"smiles": "CCCC(=O)Nc1ncnc2c1ncn2C1O[C@@H]2COP(=O)(O)O[C@H]2[C@H]1OC(=O)CCC", "note": "(stereo partly specified)", "viability": "95%", "parasite load remaining": "129% (inactive)"},
      {"smiles": "CC(=O)O[C@@H]1CC2C(C)(C)C(=O)C=C[C@]2(C)C2CC[C@@]3(C)[C@H](c4ccoc4)OC(=O)[C@H]4O[C@]43[C@@]21C", "note": "(stereo partly specified)", "parasite load remaining": "2.66% (inactive)", "viability": "98.4%"},
      {"smiles": "CCCCC(=O)O[C@]1(C(=O)CO)[C@@H](C)CC2C3CCC4=CC(=O)C=C[C@]4(C)[C@@]3(F)C(O)C[C@@]21C", "note": "(stereo partly specified)", "viability": "71%", "parasite load remaining": "94.9% (inactive)"},
      {"smiles": "NC[C@@H]1O[C@H](O[C@@H]2[C@@H](CO)OC(O[C@@H]3[C@@H](O)[C@H](N)C[C@H](N)[C@H]3O[C@H]3O[C@H](CO)[C@@H](O)[C@H](O)[C@H]3N)[C@@H]2O)[C@H](N)[C@@H](O)[C@@H]1O", "note": "(stereo partly specified)", "parasite load remaining": "141% (inactive)", "viability": "87.6%"},
      {"smiles": "COc1ccc(-c2cc(=O)c3c(O)cc(O[C@@H]4O[C@H](CO[C@H]5O[C@H](C)[C@@H](O)[C@H](O)[C@@H]5O)[C@@H](O)[C@H](O)[C@H]4O)cc3o2)cc1O", "viability": "98.3%", "parasite load remaining": "42.5% (inactive)"},
      {"smiles": "C[N+]1(C)C2CC(OC(=O)[C@@H](CO)c3ccccc3)CC1C1OC12", "note": "(stereo partly specified)", "viability": "78.8% and 91.6%", "parasite load remaining": "89.5% (inactive) and 73.4% (inactive)"},
      {"smiles": "CC(=O)N1CCCC1C(=O)O", "note": "(stereo unspecified)", "parasite load remaining": "194% (inactive)", "viability": "68.3%"},
      {"smiles": "COC(=O)C(N)CS", "note": "(stereo unspecified)", "parasite load remaining": "102% (inactive)", "viability": "69.9%"}
    ]}
  ]
}
